Among the data in PubChem BioAssay (Tox21) are outcome values, retold here.

Results filed as inconclusive are left out. The source made the active and inactive calls. The call rests on the fitted dose curve; in most records, active means well fitted cell-killing curve with a large enough effect in the repeat runs; inconclusive means weak or mixed curves, or effect the other way; inactive means no such curve, though single readings can be large or run the other way. Residues, ends and D or L forms follow the SMILES beside them.

The nature of this experiment: qHTS assay to identify small molecule agonists of the vitamin D receptor (VDR) signaling pathway - cell viability counter screen (AID 743224). Further: nearly all actives have a fitted effect of over 50% in size. The note with it: VDR-bla HEK293T viability, CellTiter-Glo luminescence, 16 h; series mostly up to 62.6 µM. The text has this: U.S. Tox21 Program National Center for Advancing Translational Sciences [NCATS] NIH Chemical Genomics Center [NCGC] U.S. Environmental Protection Agency [EPA] National Institutes of Environmental Health Sciences [NIEHS] National Toxicology Program [NTP] U.S. Food and Drug Administration [FDA] Tox21 Assay Overview: The vitamin D receptor (VDR), a member of nuclear hormone receptor superfamily, plays a critical role in calcium homeostasis and bone metabolism. It is also involved in cell differentiation and growth, and thrombogenicity. […] The cytotoxicity of the Tox21 compound library against the VDR-bla cell line was tested in parallel by measuring the cell viability using CellTiter-Glo assay (Promega, Madison, WI) in the same wells.
Tox21 Assay Protocol Summary: VDR-bla cells were dispensed at 2,000 cells/6 uL/well into black wall/clear-bottom 1536-well plates using a Multidrop Combi (Thermo Fisher Scientific, Waltham, MA) dispenser. After the assay plates were incubated at a 37C and 5% CO2 for 4 h, 23 nL of compounds dissolved in DMSO, positive controls or DMSO only was transferred to the assay plate by a Pintool station (Kalypsys, San Diego, CA). The plates were incubated at 37C and 5% CO2 for 16 h. After 1 uL of LiveBLAzerTM B/G FRET substrate was added using a Bioraptr Flying Reagent Dispenser (FRD) workstation (Beckman Coulter, Indianapolis, IN, USA), the plates were incubated at room temperature for 2 h, and fluorescence intensity was measured by an Envision plate reader (PerkinElmer, Shelton, CT). For cell viability readout that measures cytotoxicity, 3 ul/well of CellTiter-Glo reagent was added into the assay plates using a FRD. After 30 min incubation at room temperature, the luminescence intensity in the plates was measured using a ViewLux (PerkinElmer) plate reader.
On to `C1N2CN3CN1CN(C2)C3`, for which the outcome was inactive.
On to `CCOc1ccc(NC(=O)CC(C)O)cc1` (stereo not given), for which the result was inactive.
As for `Nc1ccc(C(=O)O)cc1`, the entry is “inactive”; as for `CCCCOC(=O)CC(CC(=O)OCCCC)(OC(C)=O)C(=O)OCCCC`, “inactive”; as for `CCCCCCCCCCCCCCCC(=O)O`, “inactive”.
Take `Cn1cc[nH]c1=S`: the result was inactive.
Take `NS(=O)(=O)c1cc(C(=O)O)c(NCc2ccco2)cc1Cl`: the result was inactive.
Take `COC(=O)[C@H](Cc1ccccc1)NC(=O)[C@@H](N)CC(=O)O` (H-Asp-Phe-OMe): the compound was called inactive.
Next, `O=C(O)CCC(=O)O`: “inactive”; `CCCC(CCC)C(=O)O`: “inactive”.
For the compound `O=c1cc[nH]c(=S)[nH]1`, the outcome was inactive.
Consider `Nc1ccc(O)c(C(=O)O)c1`, for which the result was inactive.
Next, `COc1ccc2[nH]cc(CCNC(C)=O)c2c1`: “inactive”; `CC(=O)NS(=O)(=O)c1ccc(N)cc1`: “inactive”; `OC(Cn1cncn1)(Cn1cncn1)c1ccc(F)cc1F`: “inactive”.
For the compound `O=S(=O)(O)c1ccc2cc(O)ccc2c1`, the result was inactive.
On to `NC(=O)c1cnccn1`, for which the compound was called inactive.
Take `O=S(=O)(O)NC1CCCCC1`: the outcome was inactive.
As for `CCCCC(CC)COC(=O)/C=C/c1ccc(OC)cc1` (stereo not given), the compound was called inactive.
Consider `Cc1cn([C@H]2C[C@H](N=[N+]=[N-])[C@@H](CO)O2)c(=O)[nH]c1=O`, for which the call was inactive.
For `Nc1ccn([C@H]2CC[C@@H](CO)O2)c(=O)n1`, the result was inactive.
As for `Cc1ccc(S(=O)(=O)NC(=O)NN2CCCCCC2)cc1`, the entry is “inactive”; as for `NNC(=O)c1ccncc1`, “inactive”; as for `CC(=O)OCC(COC(C)=O)OC(C)=O`, “inactive”.
Next, `O=C(O)C(=O)O`: “inactive”; `O=C(C1CCCCC1)N1CC(=O)N2CCc3ccccc3C2C1` (stereo not given): “inactive”.
For the compound `NC(=O)NC1NC(=O)NC1=O` (stereo not given), the compound was classed as inactive.
As for `CC(O)C(=O)O` (stereo not given), the entry is “inactive”.
`Nc1ccc(S(=O)(=O)Nc2nccs2)cc1`: the compound was classed as inactive.
Take `NC(=O)c1ccccc1O`: the outcome was inactive.
Take `CC(C)(Oc1ccc(C2CC2(Cl)Cl)cc1)C(=O)O` (stereo not given): the outcome was inactive.
As for `Cc1cc(=O)[nH]c(=S)[nH]1`, the entry is “inactive”; as for `C/C=C/c1ccc(OC)cc1`, “inactive”.
As for `C[C@]12C=CC(=O)C=C1CC[C@@H]1[C@@H]2[C@@H](O)C[C@@]2(C)[C@H]1CC[C@]2(O)C(=O)CO`, the compound was classed as inactive.
For `CCCCC1C(=O)N(c2ccccc2)N(c2ccccc2)C1=O`, the compound was called inactive.
Turning to `Cc1ccc(C)c(OCCCC(C)(C)C(=O)O)c1`, the call was inactive.
As for `CC(O)CN(CCN(CC(C)O)CC(C)O)CC(C)O` (stereo not given), the entry is “inactive”; as for `Cn1c(=O)c2[nH]cnc2n(C)c1=O`, “inactive”; as for `CCCN(CCC)S(=O)(=O)c1ccc(C(=O)O)cc1`, “inactive”.
On to `O=C(O)CCCCC(=O)O`, for which the result was inactive.
